“And” between values parts separate entries of the source, which are not always exact repeats. Equal values may be shown once.
Experiments:
Assay in all cases: growth inhibition (% activity, log2 RLU normalised to DMSO / staurosporine); higher = more growth inhibition
Details in all cases: 33 µM
[1] = test system: DIPGX29 (H3.3 K27M diffuse intrinsic pontine glioma line)
Method in brief: (§1)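 Approved drugs were tested in triplicate at a single final concentration of about 33 μM for 7 days at 37 °C, 5% CO2, on pHGG cell lines and H9-derived neural stem cells. Readout was CellTiter-Glo luminescence, log2-transformed and scaled per plate to % activity between solvent and positive control wells. The median over replicates gives the growth-inhibition value.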

[2] = test system: DIPGX37 (H3.3 K27M diffuse intrinsic pontine glioma line)
Method in brief: as §1

[3] = test system: DIPGX7 (H3.3 K27M diffuse intrinsic pontine glioma line)
Method in brief: as §1

[4] = test system: DIPGX9 (diffuse intrinsic pontine glioma line)
Method in brief: as §1

[5] = test system: HGGX39 (paediatric high-grade glioma line)
Method in brief: as §1

[6] = test system: HGGX6 (H3.3 G34R paediatric high-grade glioma line)
Method in brief: as §1

[7] = test system: HNSC
Method in brief: as §1

[8] = test system: SUDIPGIV (diffuse intrinsic pontine glioma line)
Method in brief: as §1

[9] = test system: SUDIPGVI (diffuse intrinsic pontine glioma line)
Method in brief: as §1

[10] = test system: SUDIPGXIII (diffuse intrinsic pontine glioma line)
Method in brief: as §1

| Compound | growth inhibition [1] | growth inhibition [2] | growth inhibition [3] | growth inhibition [4] | growth inhibition [5] | growth inhibition [6] | growth inhibition [7] | growth inhibition [8] | growth inhibition [9] | growth inhibition [10] |
| --- | --- | --- | --- | --- | --- | --- | --- | --- | --- | --- |
| CC1(C)S[C@@H]2[C@H](NC(=O)[C@H](NC(=O)N3CCNC3=O)c3ccccc3)C(=O)N2[C@H]1C(=O)O | -0.235% | 0.459% | -0.00643% | 0.298% | 1.59% | -0.0472% | -1.56% | -0.88% | -1.06% | -0.815% |
| CC/C(=C(\c1ccccc1)c1ccc(OCCN(C)C)cc1)c1ccccc1 | 7.72% | 1.28% | 12.1% | 3.63% | 11.1% | 10.5% | 21% | 7.38% | 5.56% | 2.99% |
| CC(C)NCC(O)COc1cccc2ccccc12 (stereo unspecified) | -0.19% | -0.496% | -0.508% | 1.12% | 0.98% | 0.0936% | -3.29% | -1.1% | 0.673% | – |
| O=c1ccc2ccccc2o1 | 0.12% | 0.196% | -0.587% | 2.02% | 1.94% | 0.845% | -0.623% | -0.0159% | 1.45% | – |
| Cc1c(Nc2ncccc2C(=O)O)cccc1C(F)(F)F | 0.454% | 2.84% | 0.522% | 1.64% | 1.78% | 3.08% | 1.18% | -3.76% | 2.1% | – |
| Oc1c(Br)cc(Br)c2cccnc12 | -0.427% | 0.213% | 1.4% | 1.88% | 2.61% | 1.93% | -0.441% | 0.619% | 2.93% | – |
| COc1cc2c(cc1OC)CC(=O)N(CCCN(C)C[C@H]1Cc3cc(OC)c(OC)cc31)CC2 | -0.791% | 1.83% | 1.52% | 1.21% | 2.26% | 0.769% | 7.75% | 0.5% | 1.04% | – |
| CN(CCOc1ccc(CC2SC(=O)NC2=O)cc1)c1ccccn1 (stereo unspecified) | 0.694% and -0.307% and -1.83% | 3.97% and -0.209% and -2.53% | 1.8% and -0.988% and -1.81% | 2.03% and 1.11% and 0.786% | 1.62% and 0.821% and 0.11% | 1.66% and 0.11% and -0.818% | -0.719% and -0.633% and -2.63% | 4.42% and -0.944% and -1.21% | 1.7% and -0.11% and -0.397% | -15.6% and -1.12% |
| CCOC(=O)n1ccn(C)c1=S | 1.7% | 2.04% | 0.732% | 1.21% | 0.889% | 2.62% | 0.384% | -0.192% | 2.2% | -16.1% |
| CC(C)(C)C(=O)C(Oc1ccc(Cl)cc1)n1ccnc1 (stereo unspecified) | 0.826% | 1.56% | 3.93% | 1.25% | 5.9% | 4.74% | 5.37% | 7.06% | 2.6% | – |
| Cc1cc2nc3c(=O)[nH]c(=O)nc-3n(C[C@H](O)[C@H](O)[C@H](O)CO)c2cc1C | -1.75% | 2.89% | 0.461% | -0.233% | 2.78% | -1.29% | 6.98% | 4.43% | 2.29% | 1.1% |
| COc1cc2c(cc1Cc1cccc(Cl)c1F)c(=O)c(C(=O)O)cn2[C@H](CO)C(C)C | 1.03% | 1.4% | 3.52% | 3.93% | 4.45% | 0.0329% | 19.8% | 9.68% | 1.61% | 5.02% |
| NC[C@@H]1O[C@H](O[C@H]2[C@@H](O)[C@H](O[C@@H]3[C@@H](O)[C@H](N)C[C@H](N)[C@H]3O[C@H]3O[C@H](CO)[C@@H](O)[C@H](O)[C@H]3N)O[C@@H]2CO)[C@H](N)[C@@H](O)[C@@H]1O | 0.301% | 2.89% | 0.972% | 0.973% | 1.1% | 1.84% | -2.1% | -0.26% | 0.401% | 0.0349% |
| CCn1cc(C(=O)O)c(=O)c2ccc(C)nc21 | -2.16% | -2.18% | -0.91% | 0.0696% | -0.871% | 0.278% | -2.82% | -0.499% | -1.38% | – |
| CCCN1CCCC[C@H]1C(=O)Nc1c(C)cccc1C | -0.141% | 1.83% | 0.26% | 0.846% | 2.25% | 1.44% | -0.32% | -1.01% | 0.908% | – |
| CC[C@H]1OC(=O)[C@H](C)[C@@H](O[C@H]2C[C@@](C)(OC)[C@@H](O)[C@H](C)O2)[C@H](C)[C@@H](O[C@@H]2O[C@H](C)C[C@H](N(C)C)[C@H]2O)[C@](C)(O)C[C@@H](C)/C(=N\OCOCCOC)[C@H](C)[C@@H](O)[C@]1(C)O | -1.55% | -0.523% | -0.0281% | 1.56% | 1.63% | 0.659% | -0.847% | 0.447% | -0.66% | – |
| CN(C)CCC=C1c2ccccc2CCc2ccccc21 | 0.114% | 2.57% | 1.28% | 1.79% | 5.11% | 2.03% | 0.41% | 1.93% | 2.05% | – |
| O=C(O)c1cccnc1Nc1cccc(C(F)(F)F)c1 | -0.796% | 3.58% | -0.0228% | 0.51% | 1.81% | 2.52% | -1.26% | -3.93% | 2.23% | – |
| CC[C@H]1OC(=O)[C@H](C)[C@@H](O[C@H]2C[C@@](C)(OC)[C@@H](O)[C@H](C)O2)[C@H](C)[C@@H](O[C@@H]2O[C@H](C)C[C@H](N(C)C)[C@H]2O)[C@](C)(O)C[C@@H](C)[C@@H]2N[C@@H](COCCOC)O[C@H]([C@H]2C)[C@]1(C)O | -1.13% | -1.4% | -1.51% | -0.804% | -0.699% | -1.07% | -4.19% | -1.28% | -0.768% | – |
| C[C@H](Cc1cc2c(c(C(N)=O)c1)N(CCCO)CC2)NCCOc1ccccc1OCC(F)(F)F | 1.54% | 2.46% | 0.991% | -0.478% | 0.741% | -0.678% | 3.54% | 1.64% | 1.49% | -1.83% |
| COC(=O)C1=CO[C@@H](O[C@@H]2O[C@H](CO)[C@@H](O)[C@H](O)[C@H]2O)[C@@H]2C(CO)=CC[C@H]12 | -1.79% | -0.171% | -2.08% | 0.601% | 0.266% | 2.37% | -2.11% | -1.32% | -2.76% | – |
| CC(C)[C@H]1CC[C@H](C(=O)N[C@H](Cc2ccccc2)C(=O)O)CC1 | -0.743% | 0.294% | 0.0113% | 0.231% | 1.32% | 1.09% | -0.0956% | -1.21% | -0.179% | – |

Source: the supplement of paper PMC8253809
